Hits are enriched below; roughly 4% of the tested compounds scored in any of these assays.
TWEAK-Fn14 inh: inhibitors of TWEAK-Fn14 signaling, primary screen, luciferase reporter cells, uHTS; TWEAK-stimulated Fn14 reporter cells, luciferase luminescence, 8 h; inhibition, % at 10 µM; hit rate 2% among 360,000; AID 1159606, 2016; in the data active = inhibition above about 50%
MITF TRPM1 inh: inhibitors of MITF-dependent TRPM1 promoter reporter, primary screen, cell-based, SK-MEL-5, single point, luciferase | SK-MEL-5 TRPM1 promoter luciferase, 24 h | inhibition, % at 12.5 µM | hit rate 0.83% among 330,000 | AID 488899, 2010;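 active = mean inhibition across replicates of 60% or more, whatever share of single replicates reaches that level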
Peg3 promoter: Peg3 promoter-driven luciferase inhibitors, primary screen, cell-based, HeLa, luciferase luminescence; HeLa PEG-Prom luciferase reporter, overnight; inhibition, % at 20 µM; hit rate 1.7% among 360,000; AID 588405, 2011;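 active = inhibition of at least 50% at 20 µM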
LMP1 NFkB inh: EBV LMP1-driven NF-kappaB luciferase reporter inhibitors, primary screen, cell-based, luminescence, single point | LMP1-induced NF-kappaB luciferase reporter cells | hit rate 0.69% among 350,000 | inhibition, % at 12.5 µM; in the data active = inhibition above about 41%
HIF-2a block: HIF-2a reporter inhibitors, primary screen, luminescence, 786-0 RCC cells; 786-0 RCC cells HIF-2a reporter, luciferase luminescence, overnight; inhibition, % at 18.8 µM; hit rate 0.72% among 360,000;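 active = inhibition of the luminescence signal of 40% or more relative to plate controls, in a single-dose primary screen at 18.75 µM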
TROY signal inh: inhibitors of TROY-driven NF-kB signaling, primary screen, Q293 LMP1-TROYcd cells, NF-kB luciferase, uHTS; Q293 LMP1-TROYcd NF-kB luciferase reporter, 4 h; inhibition, % at 10 µM; hit rate 0.98% among 360,000;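 active = compounds whose plate-normalised and pattern-corrected inhibition of the luciferase reporter signal at the single screening dose is 50% or more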
A number is an active result; ! = a repeat was not active.

For COc1ccc2c(c1)C(C)=CC(C)(C)N2S(=O)(=O)c1ccc(C)cc1 the results were TWEAK-Fn14 inh inactive, MITF TRPM1 inh inactive, Peg3 promoter inactive, LMP1 NFkB inh inactive, HIF-2a block inactive and TROY signal inh inactive.
For COc1ccc(C(=O)N2N=C(c3ccc(NS(C)(=O)=O)cc3)CC2c2cccs2)cc1 (stereo not given) the results were TWEAK-Fn14 inh inactive, MITF TRPM1 inh inactive, Peg3 promoter inactive, LMP1 NFkB inh inactive, HIF-2a block inactive and TROY signal inh 51.
For CSc1ccc(NC(=O)NCCCN2CCC(Cc3ccccc3)CC2)cc1 the results were TWEAK-Fn14 inh inactive, MITF TRPM1 inh inactive, Peg3 promoter 66.1, LMP1 NFkB inh inactive, HIF-2a block inactive and TROY signal inh inactive.
CCOC(=O)C1CCCN(c2ncnc3c2cnn3-c2ccc(OC)cc2)C1 (stereo not given) was read as TWEAK-Fn14 inh inactive, MITF TRPM1 inh inactive, Peg3 promoter inactive, LMP1 NFkB inh inactive, HIF-2a block inactive and TROY signal inh inactive.
Cc1ccc2cc(C#N)c(SCc3nnc(-c4ccccc4[N+](=O)[O-])o3)nc2c1 was read as TWEAK-Fn14 inh inactive, MITF TRPM1 inh inactive, Peg3 promoter inactive, LMP1 NFkB inh inactive, HIF-2a block inactive and TROY signal inh inactive.
`Cc1cc(C(=O)COC(=O)C2CCN(C(=O)c3ccc(Cl)cc3)CC2)c(C)n1CC1CCCO1` (stereo not given) gave TWEAK-Fn14 inh 68, MITF TRPM1 inh inactive, Peg3 promoter inactive, LMP1 NFkB inh inactive, HIF-2a block inactive and TROY signal inh inactive.
CC(=O)Nc1ccc(CNc2nc(NC(C)C)nc3cc(-c4ccccc4)sc23)cc1 was read as TWEAK-Fn14 inh inactive, Peg3 promoter 65, HIF-2a block inactive and TROY signal inh inactive.
`COc1ccc(-n2cc(-c3ccc(C)cc3)[n+]3c2SCC3)cc1` gave TWEAK-Fn14 inh inactive, MITF TRPM1 inh 71, Peg3 promoter inactive, LMP1 NFkB inh inactive, HIF-2a block inactive and TROY signal inh inactive.
`CC1CCc2cc(F)ccc2N1C(=O)CSc1nnc2c(n1)[nH]c1ccccc12` (stereo not given) gave TWEAK-Fn14 inh inactive, MITF TRPM1 inh inactive, Peg3 promoter 65, LMP1 NFkB inh inactive, HIF-2a block inactive and TROY signal inh inactive.
For COc1ccc(OC)c(C2=NOC(C(=O)N3CCCc4ccccc43)C2)c1 (stereo not given) the results were TWEAK-Fn14 inh 55, MITF TRPM1 inh inactive, Peg3 promoter inactive, LMP1 NFkB inh inactive, HIF-2a block inactive and TROY signal inh inactive.
For Cc1cccc(C(=O)Nc2cc(NC(=O)c3cccs3)ccc2C)c1 the results were TWEAK-Fn14 inh inactive, MITF TRPM1 inh inactive, Peg3 promoter inactive, LMP1 NFkB inh inactive, HIF-2a block inactive and TROY signal inh inactive.
`CCOC(=O)c1c(C)[nH]c(C(=O)NCCc2ccc(OC)c(OC)c2)c1C` gave TWEAK-Fn14 inh inactive, MITF TRPM1 inh inactive, Peg3 promoter inactive, LMP1 NFkB inh inactive, HIF-2a block inactive and TROY signal inh inactive.
`CC1(C)C2CCC1(C)C(OCC[N+](C)(C)CC(=O)OC1CCCCC1)C2` (stereo not given) gave TWEAK-Fn14 inh inactive, MITF TRPM1 inh inactive, Peg3 promoter inactive, LMP1 NFkB inh 68.3, HIF-2a block inactive and TROY signal inh inactive.
`CCOc1ccc(S(=O)(=O)NCCC(=O)N2CC=C(c3ccccc3)CC2)cc1` gave TWEAK-Fn14 inh inactive, MITF TRPM1 inh inactive, Peg3 promoter inactive, LMP1 NFkB inh inactive, HIF-2a block inactive and TROY signal inh inactive.
For NC[C@H](Cc1ccccc1)NCCCCC1CCCCC1 the results were TWEAK-Fn14 inh inactive, MITF TRPM1 inh inactive, Peg3 promoter inactive, LMP1 NFkB inh inactive, HIF-2a block inactive and TROY signal inh inactive.
COc1ccc(-c2nnc(SCC(=O)c3ccc(C)o3)o2)cc1 was read as TWEAK-Fn14 inh inactive, MITF TRPM1 inh inactive, Peg3 promoter inactive, LMP1 NFkB inh inactive, HIF-2a block inactive and TROY signal inh inactive.
For O=C(Cn1c(=O)cnc2ccccc21)Nc1cccc(S(=O)(=O)N2CCOCC2)c1 the results were TWEAK-Fn14 inh inactive, MITF TRPM1 inh inactive, Peg3 promoter inactive, LMP1 NFkB inh inactive, HIF-2a block inactive and TROY signal inh inactive.
Screening CCOC(=O)c1nn(-c2c(C)n(C)n(-c3ccccc3)c2=O)cc1O returned TWEAK-Fn14 inh 61, MITF TRPM1 inh inactive, Peg3 promoter inactive, LMP1 NFkB inh inactive and HIF-2a block inactive.
